Reference: PubChem BioAssay (NCI)
Compounds without any hit were thinned out: in the full panel of roughly 83,000, 20% have a hit.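 The endpoint reported here, percent growth, reads 100 for growth as untreated, 0 for no net growth and -100 for all cells dead.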 Calls of active or inactive are those of the source. The calls were made as follows: active = growth percent below 10; inactive = the rest.

Assays:
Assay in all cases: NCI-60 one-dose screen, 48 h (100 = growth as untreated, 0 = no growth, -100 = all killed)
Settings in all cases: 10 µM unless noted
[1] = tested on: HCT-15 colon
[2] = tested on: HT29 colon
[3] = tested on: SNB-75 CNS
[4] = tested on: SNB-19 CNS
[5] = tested on: U251 CNS
[6] = tested on: PC-3 prostate
[7] = tested on: SK-MEL-5 melanoma
[8] = tested on: UACC-62 melanoma
[9] = tested on: LOX IMVI melanoma
[10] = tested on: SK-MEL-28 melanoma
[11] = tested on: SK-MEL-2 melanoma
[12] = tested on: EKVX NSCLC
[13] = tested on: SN12C renal
[14] = tested on: UO-31 renal
[15] = tested on: TK-10 renal
[16] = tested on: ACHN renal
[17] = tested on: CAKI-1 renal
[18] = tested on: A498 renal
[19] = tested on: CCRF-CEM leukemia
[20] = tested on: MOLT-4 leukemia

Measured: growth

Cc1cc(C(C)(CC(C)C)c2ccc(O)c(C)c2)ccc1O
inactive: [1] 85.5% | [2] 98.7% | [3] 75.8% | [4] 109% | [5] 94.3% | [6] 93.2% | [7] 97.5% | [8] 71.1% | [9] 97% | [10] 114% | [11] 104% | [12] 89.5% | [13] 85.6% | [14] 84.6% | [15] 141% | [16] 83.3% | [17] 73.3% | [18] 101% | [19] 92% | [20] 80.8%

N#CC1C(=O)SC2c3ccccc3C(=O)c3ccccc3C12 (stereo not given)
inactive: [1] 111% | [2] 97.7% | [3] 96.3% | [4] 99.4% | [5] 92% | [6] 82.1% | [7] 97.2% | [8] 89.2% | [9] 95.3% | [10] 112% | [11] 98.5% | [12] 107% | [13] 101% | [14] 89.5% | [15] 99.5% | [17] 88% | [18] 105% | [19] 95% | [20] 99.6%

COc1cc(/C=C(/C)C[N+](=O)[O-])ccc1O
inactive: [1] 46.1% | [2] 101% | [3] 78.4% | [4] 97.8% | [5] 92% | [6] 93.8% | [7] 101% | [8] 83.6% | [9] 47.5% | [10] 54.3% | [11] 96.9% | [12] 109% | [13] 86.3% | [14] 73.3% | [15] 87.4% | [16] 95.9% | [19] 56.9% | [20] 80.6%

O=C(Nc1ccccc1)c1cc(Cl)ccc1O
active: [7] 7.81% | [11] -6.3% | [18] -4.6%
inactive: [1] 64.1% | [2] 89% | [3] 64% | [4] 41.3% | [5] 59.1% | [6] 66.5% | [8] 34.1% | [9] 79.8% | [10] 55.7% | [12] 88.2% | [13] 61.8% | [14] 49.7% | [15] 53.5% | [16] 57.3% | [17] 49.6% | [19] 68% | [20] 77.2%

COC(=O)c1nc(=S)[nH]c(C(=O)OC)c1C(=O)c1ccccn1
active: [7] -26.2% | [20] 2.29%
inactive: [1] 16.8% | [2] 34.5% | [3] 57.2% | [4] 43.1% | [5] 31% | [6] 31.1% | [8] 11.9% | [9] 10.2% | [10] 38.1% | [11] 24.9% | [12] 34.9% | [13] 39.1% | [14] 11.7% | [15] 47.6% | [16] 10.2% | [17] 15% | [18] 145% | [19] 10.7%

O=C1OCc2cccc3cccc1c23
inactive: [1] 94.6% | [2] 105% | [3] 85.2% | [4] 104% | [5] 106% | [6] 89.5% | [7] 101% | [8] 95.5% | [9] 103% | [10] 107% | [11] 123% | [12] 88.2% | [13] 101% | [14] 77% | [15] 101% | [16] 95.7% | [17] 102% | [18] 83.5% | [19] 94.5%

N#CSCc1ccc(CSC#N)c(Cl)c1
inactive: [1] 37.1% | [2] 34.7% | [3] 32.2% | [4] 84% | [5] 85.8% | [6] 81.6% | [7] 65.2% | [8] 72.2% | [9] 46.6% | [10] 83.3% | [11] 86.2% | [12] 90.9% | [13] 50.5% | [14] 36.7% | [15] 94.3% | [16] 56.5% | [18] 91.9% | [19] 19.3% | [20] 28.9%
